Data reported in PubChem BioAssay AID1159580 (chemical genetic matrix, 2015).
Out of some 5,500 compounds screened, about 2,000 (36%) were called active. Roughly 18% stayed inconclusive and do not appear here. Cut-off read from the data, not from the text of the source: active = normalized growth mostly below about 0.91 (no sharp cut-off); inconclusive = no clear call, values can overlap the other calls; inactive = mostly above about 0.92. Some of the results follow.

Assay: chemical genetic growth profiling, strain panel (AID 1159580);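 note: tested at 20 µM; growth read once vehicle control cultures reached saturation at 30 °C; 1 = growth at the plate median or of vehicle wells; lower values mean less growth of the strain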
Conditions: growth OD
[1] = S. cerevisiae deletion strains, locus YAL040C, strain CLN3, stronger effect = lower value
[2] = S. cerevisiae deletion strains, locus YDR363W, strain ESC2, stronger effect = lower value
[3] = S. cerevisiae deletion strains, locus YER002W, strain NOP16, stronger effect = lower value
[4] = S. cerevisiae deletion strains, locus YMR307W, strain GAS1, stronger effect = lower value
[5] = S. cerevisiae deletion strains, locus YNL153C, strain GIM3, stronger effect = lower value
[6] = S. cerevisiae deletion strains, locus YNL175C, strain NOP13, stronger effect = lower value
[7] = S. cerevisiae deletion strains, locus YNL197C, strain WHI3, stronger effect = lower value
[8] = S. cerevisiae deletion strains, locus YNL224C, strain SQS1, stronger effect = lower value
[9] = S. cerevisiae deletion strains, locus YOR083W, strain WHI5 (second series), stronger effect = lower value
[10] = S. cerevisiae deletion strains, locus YPL055C, strain LGE1, stronger effect = lower value
[11] = S. cerevisiae deletion strains, locus YPL241C, strain CIN2, stronger effect = lower value
[12] = S. cerevisiae deletion strains, locus YAL013W, strain DEP1, stronger effect = lower value
[13] = S. cerevisiae deletion strains, locus YBR229C, strain ROT2, stronger effect = lower value
[14] = S. cerevisiae deletion strains, locus YDL101C, strain DUN1, stronger effect = lower value
[15] = S. cerevisiae deletion strains, locus YDL134C, strain PPH21, stronger effect = lower value
[16] = S. cerevisiae deletion strains, locus YDR150W, strain NUM1, stronger effect = lower value
[17] = S. cerevisiae deletion strains, locus YEL061C, strain CIN8, stronger effect = lower value
[18] = S. cerevisiae deletion strains, locus YGR078C, strain PAC10, stronger effect = lower value
[19] = S. cerevisiae deletion strains, locus YGR229C, strain SMI1, stronger effect = lower value
[20] = S. cerevisiae deletion strains, locus YHR030C, strain SLT2, stronger effect = lower value
[21] = S. cerevisiae deletion strains, locus YHR087W, strain rtc3, stronger effect = lower value
[22] = S. cerevisiae deletion strains, locus YJR043C, strain POL32, stronger effect = lower value
[23] = S. cerevisiae deletion strains, locus YJR075W, strain HOC1, stronger effect = lower value
[24] = S. cerevisiae deletion strains, locus YKL190W, strain CNB1, stronger effect = lower value
[25] = S. cerevisiae deletion strains, locus YLR039C, strain RIC1, stronger effect = lower value
[26] = S. cerevisiae deletion strains, locus YLR058C, strain SHM2 (second series), stronger effect = lower value
[27] = S. cerevisiae deletion strains, locus YLR085C, strain ARP6, stronger effect = lower value
[28] = S. cerevisiae deletion strains, locus YLR262C, strain YPT6, stronger effect = lower value
[29] = S. cerevisiae deletion strains, locus YML094W, strain GIM5, stronger effect = lower value
[30] = S. cerevisiae deletion strains, locus YMR219W, strain ESC1, stronger effect = lower value
[31] = S. cerevisiae deletion strains, locus YMR263W, strain SAP30, stronger effect = lower value
[32] = S. cerevisiae deletion strains, locus YNL298W, strain CLA4 (second series), stronger effect = lower value
[33] = S. cerevisiae deletion strains, locus YNL322C, strain KRE1, stronger effect = lower value
[34] = S. cerevisiae deletion strains, locus YNR030W, strain Alg12, stronger effect = lower value
[35] = S. cerevisiae deletion strains, locus YOL006C, strain TOP1, stronger effect = lower value
[36] = S. cerevisiae deletion strains, locus YPR135W, strain CTF4, stronger effect = lower value
[37] = S. cerevisiae deletion strains, locus YJL187C, strain SWE1, stronger effect = lower value
[38] = S. cerevisiae deletion strains, locus YNL128W, strain TEP1, stronger effect = lower value

Measured: normalized growth

N[C@@H](CCl)C(=O)O
inactive: [1] 0.98 | [2] 1.03 | [3] 0.99 | [4] 0.993 | [5] 1.05 | [6] 1.01 | [7] 1.03 | [8] 0.996 | [9] 1.01 | [10] 1.02 | [11] 1

CC(=O)Nc1cc2ccccc2oc1=O
inactive: [12] 1 | [13] 1 | [14] 0.975 | [15] 1 | [16] 0.986 | [17] 1.02 | [18] 1.01 | [19] 0.997 | [20] 0.942 | [21] 0.988 | [22] 1.01 | [23] 0.997 | [24] 1 | [25] 1.06 | [26] 1.01 | [27] 1.01 | [28] 1.04 | [29] 0.997 | [30] 1 | [31] 0.996 | [4] 1.09 | [5] 0.984 | [32] 0.998 | [33] 1.01 | [34] 1 | [35] 0.958 | [10] 0.969 | [11] 0.985 | [36] 0.946

CC(=O)c1cc2cc(Br)ccc2oc1=O
active: [25] 0.618 | [28] 0.628
inactive: [12] 0.987 | [13] 0.967 | [14] 0.998 | [16] 0.994 | [17] 0.975 | [18] 0.976 | [19] 0.994 | [20] 0.818 | [21] 0.96 | [37] 0.97 | [22] 0.984 | [23] 0.948 | [24] 0.992 | [26] 0.964 | [27] 0.936 | [29] 0.999 | [30] 0.96 | [31] 1 | [38] 1.01 | [5] 0.994 | [32] 0.983 | [33] 0.964 | [34] 0.97 | [10] 1.02 | [11] 0.964 | [36] 0.717

CC(=O)c1cc2ccccc2oc1=O
inactive: [12] 1.02 | [13] 1.01 | [14] 0.961 | [15] 1.02 | [16] 0.94 | [17] 1.01 | [18] 0.986 | [20] 1 | [21] 1.03 | [37] 0.999 | [22] 0.999 | [23] 0.988 | [25] 1.05 | [26] 1.01 | [27] 1.08 | [28] 1 | [29] 1.02 | [30] 0.993 | [31] 1.02 | [38] 1.01 | [5] 1.01 | [32] 1.07 | [33] 0.99 | [34] 1.05 | [35] 1.02 | [10] 1.13 | [11] 1.03 | [36] 0.984 | S. cerevisiae strains, strain wild type, stronger effect = lower value 1.03

CCCCCCCCCCCCCCCCOCC(COCC(F)(F)F)OP(=O)(O)OCO (stereo unspecified)
inactive: [12] 0.947 | [1] 1 | S. cerevisiae deletion strains, locus YCL061C, strain MRC1 (second series), stronger effect = lower value 0.987 | [2] 0.968 | [3] 0.995 | [23] 1.03 | [31] 1.02 | [6] 0.995 | [7] 1 | [8] 0.964 | [9] 0.988 | [11] 0.988
active: [19] 0.767 | [10] 0.881
